Experimental data taken from PubChem BioAssay AID504467 (National Center for Advancing Translational Sciences (NCATS), 2011).
Among all 330,000 compounds or so, about 7,700 (2.3%) were called active. Inconclusive results (about 26%) are left out. Calls come from the whole dose curve; as a rule, active = well fitted inhibition curve with a large enough effect; inconclusive = small, poorly fitted or top-dose-only effect, or effect the other way; inactive = flat fitted curve, though single readings scatter. The entries come from a sample that favours actives as a whole.

Assay: qHTS screen for small molecules that inhibit ELG1-dependent DNA repair in human embryonic kidney (HEK293T) cells expressing luciferase-tagged ELG1; note: nearly all actives have a fitted effect of over 55% in size
Conditions: HEK293T ELG1-luciferase reporter, luminescence, 16 h, DNA damage induced by 5-fluorouridine; series mostly up to 46.1 µM; activity change, negative = inhibition: at the top concentration
How it was run: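 In this reporter screen, reduction of luminescence relative to DMSO vehicle indicated activity. Compounds and 5-fluorouridine were added together to 2,000 cells per well, incubated for 16 hr at 37 °C, then developed with ONE-Glo.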
% is set by controls: 0 for no effect and ±100 for the full control effect; potency is the fitted concentration of half-maximal effect.

| Structure (SMILES) | activity change, negative = inhibition | Potency |
| --- | --- | --- |
| Cc1ccc(C)c(C(=O)COC(=O)Cn2[nH]c(=O)c3ccccc3c2=O)c1 | -0.316% (inactive) |  |
| C=CC[C@@H](CC(=O)N[C@@H](CO)Cc1ccccc1)C(=O)NCCOC(=O)[C@@H](CC=C)CC(=O)OC(C)(C)C | 17.7% (inactive) |  |
| COc1cccc(CNC(=O)COc2cc(O)c3c(c2)OC(C)(C)CC3=O)c1 | -5.81% (inactive) |  |
| N#CC1=C(SCc2ccc(C#N)cc2)N=C(N)C(c2nc(-c3ccccc3)cs2)C12CCCCC2 (stereo not drawn) | -13.3% (inactive) |  |
| CCN(CC)c1ccc(NC(=O)c2ccc(=O)[nH]c2)cc1S(=O)(=O)Nc1ccc(OC)cc1 | 6.95% (inactive) |  |
| Cc1cccc(NC(=O)c2nnn(-c3cccc(C(F)(F)F)c3)c2N)c1 | 57.7% (inactive) |  |
| CCN1CCN(Cc2nc3c(c(=O)n(C)c(=O)n3C)n2CC(=O)c2ccccc2)CC1 | 14.6% (inactive) |  |
| COc1ccc(C)cc1NC(=O)CSc1nnc2ccc(-c3ccccn3)nn12 | -10.6% (inactive) |  |
| O=C(C(NS(=O)(=O)c1cccc2nsnc12)c1ccccc1)N1CCN(c2ccccn2)CC1 (stereo not drawn) | -14.9% (inactive) |  |
| CCN(CC)S(=O)(=O)c1ccc(CNC(=O)CN2C(=O)NC3(CCc4ccccc43)C2=O)cc1 (stereo not drawn) | 3.44% (inactive) |  |
| Cc1ccc(C2=NN(C(=O)COc3ncnc4ccccc34)C(c3ccco3)C2)cc1 (stereo not drawn) | 6.64% (inactive) |  |
| O=C(CCCCCn1c(=S)[nH]c2cc3c(cc2c1=O)OCO3)N1CCN(c2ccc(F)cc2)CC1 | 2.97% (inactive) |  |
| CN1CCC(N(C)S(=O)(=O)c2ccc(NC(=O)c3cccc(C#N)c3)cc2)CC1 | 0.329% (inactive) |  |
| COc1ccc(-n2nc(C(=O)NCC(=O)Nc3cccc(C)n3)c3ccccc3c2=O)cc1 |  | 18.4 µM (active) |
| COc1ccc(-c2nn(-c3ccccc3)cc2C(=O)Nc2nccs2)cc1OC |  | 3.26 µM (active) |
| CCCNS(=O)(=O)c1ccc(CCC(=O)N2CCCC2)cc1 | -1.71% (inactive) |  |
| CCOC(=O)C1CCN(Cc2c(C(=O)N3CCOCC3)nc3c(C)cccn23)CC1 | -5.05% (inactive) |  |
| COc1ccc(C(=O)NC(=S)Nc2ccc(N3CCCC3)cc2)cc1OC | 26.5% (inactive) |  |
| CC1CC(C)CN(C(=O)COC(=O)c2ccc3ncsc3c2)C1 (stereo not drawn) | 22.9% (inactive) |  |
| Cn1c(-c2sccc2OCc2cccc(C(F)(F)F)c2)n[nH]c1=S |  | 23.1 µM (active) |
| CCN(CC)c1ccc(NC(=O)CN2C(=O)NC3(CCc4ccccc43)C2=O)cc1 (stereo not drawn) | 5.28% (inactive) |  |

| Structure (SMILES) | activity change, negative = inhibition | Potency |
| --- | --- | --- |
| Cc1c(Cl)c([N+](=O)[O-])nn1CCCC(=O)Nc1cc(Cl)ccc1Cl | 1.54% (inactive) |  |
| CC(C)C[C@H](NC(=O)N1CC(=O)Nc2ccccc21)C(=O)N[C@H](Cc1ccccc1)C(=O)O | 10.5% (inactive) |  |
| COc1ccc(C(=O)Nc2ccc3nc(N4CCCCC4)cc(C)c3c2)cc1OC |  | 23.1 µM (active) |
| CCOc1ccccc1NC(=O)Cn1nnc(C(=O)NCc2cccs2)c1N | 25% (inactive) |  |
| COc1ccccc1NC(=O)C1=C(C)NC(=O)NC1c1ccc(C)s1 (stereo not drawn) | 4.16% (inactive) |  |
| CC(=O)c1c(C)[nH]c(C(=O)N2CCN(S(=O)(=O)c3ccc(F)c(F)c3)CC2)c1C | 8.13% (inactive) |  |
| CCc1nnc(NC(=O)CSc2nc3c(c(=O)n2-c2ccccc2OC)SCC3)s1 |  | 20.6 µM (active) |
| Cc1ccc(C(=O)OCC(=O)N2CC(C)CC(C)C2)cc1S(=O)(=O)N1CCCCC1 (stereo not drawn) | -2.94% (inactive) |  |
| O=C(c1cc2ccccc2o1)N1CCN(Cc2ccccc2)CC1 | 10.9% (inactive) |  |
| O=C(Nc1nc(-c2ccc3c(c2)OCO3)cs1)c1ccncc1 |  | 7.08 µM (active) |
| Cc1cccc2cc(CN(Cc3cccs3)C(=S)NCc3ccco3)c(=O)[nH]c12 |  | 20.6 µM (active) |
| COc1ccccc1NS(=O)(=O)c1ccc(C)c(C(=O)NCC(c2ccco2)N(C)C)c1 (stereo not drawn) | 7.5% (inactive) |  |
| CN(CCc1ccccc1)C(=O)c1cccc(NC(=O)Cc2ccc([N+](=O)[O-])cc2)c1 |  | 13 µM (active) |
| CCc1ccc(NC(=O)CSc2nnc(-c3cnccn3)n2Cc2ccco2)cc1 | -6.25% (inactive) |  |
| Cc1ccccc1Nc1nnc(C)c(=O)[nH]1 | 1.45% (inactive) |  |
| CCOC(=O)[C@H]1[C@H]2COc3cc(OC)ccc3[C@@H]2N2C(=O)CN(Cc3ccc(Cl)cc3)C(=O)[C@@]12C | -4.83% (inactive) |  |
| O=C(NC(Cc1c[nH]c2ccccc12)C(=O)N/N=C/c1ccc(Br)cc1)c1cccs1 (stereo not drawn) |  | 23.1 µM (active) |
| CCn1nc(C(=O)NNC(=O)C2CSC3(C)CCC(=O)N23)c2ccccc2c1=O (stereo not drawn) | 10.3% (inactive) |  |
| CCCNC(=O)CSc1nc(Cc2ccccc2)nc2ccccc12 | -13.7% (inactive) |  |
| CC(=O)N1CCCc2cc(S(=O)(=O)N3CCCC(C(=O)N4CCN(c5cccc(Cl)c5)CC4)C3)ccc21 (stereo not drawn) |  | 20.6 µM (active) |
| CCN(CC)c1ccc(NC(=O)C2CCC(CNc3c(N4CCCC4)c(=O)c3=O)CC2)c(C)c1 (stereo not drawn) | -13.2% (inactive) |  |

| Structure (SMILES) | activity change, negative = inhibition | Potency |
| --- | --- | --- |
| COc1ccc2[nH]c(=O)c(CN(Cc3nnnn3CCc3ccccc3)CC3CCCO3)cc2c1 (stereo not drawn) | -2.53% (inactive) |  |
| CCOC(=O)c1cccc(NC(=O)CCc2c(C)nc3ncnn3c2C)c1 | -7.17% (inactive) |  |
| COc1cc(/C=N\NC(=O)CNC(=O)c2cccc([N+](=O)[O-])c2)ccc1O | -5.46% (inactive) |  |
| COc1ccc(CCNC(=O)CSc2nc3[nH]ncc3c(=O)n2-c2cccc(C(F)(F)F)c2)cc1OC | -14.2% (inactive) |  |
| COC(=O)COc1ccc(S(=O)(=O)N2CCOCC2)cc1 | -1.32% (inactive) |  |
| O=C(c1ccccc1-c1ccccc1)N1CCOCC1 | 1.69% (inactive) |  |
| CC(C)(O)C#Cc1ccc(CN2CCC(CO)(CCc3ccccc3)CC2)cc1 | -8.27% (inactive) |  |
| CC(=O)c1cccc(NC(=O)C2CCN(C(=O)c3ccccc3Cl)CC2)c1 | -26% (inactive) |  |
| COc1ccc(NC(=O)Cn2nnc(C(=O)NCCc3ccc(OC)c(OC)c3)c2N)cc1 | -0.109% (inactive) |  |
| O=C(N[C@H]1C/C=C\C(c2ccc(F)cc2)N(Cc2ccccc2)C(=O)C1)OCC1c2ccccc2-c2ccccc21 (stereo partly drawn) | -10.5% (inactive) |  |
| CN1C(=O)[C@H]2[C@@H](/C=C/c3ccccc3)N3C(=O)CN(Cc4ccc(-c5ccccc5)cc4)C(=O)[C@@]3(C)[C@H]2C1=O | -1.92% (inactive) |  |
| CC(C)(c1ccccc1)c1ccc(OCCN2CCCC2)cc1 | 3.08% (inactive) |  |
| CCOC(=O)c1c(C)[nH]c2c1-c1ccccc1C(=O)C2=O |  | 2.91 µM (active) |
| COc1ccc(CC(=O)Nc2nc(-c3ccc(F)c(F)c3)cs2)cc1OC | -17.4% (inactive) |  |
| c1ccc(-n2nnnc2-c2cccnc2)cc1 | -4.14% (inactive) |  |
| CC1CCCCC1NC(=O)NC(=O)COC(=O)C1=NN(c2ccccc2)C(=O)CC1 (stereo not drawn) | 20.6% (inactive) |  |
| C#CCOCCOCCOCCNc1nc(N2CCN(C(=O)[C@H](CCC(=O)O)n3cc(CN)nn3)CC2)nc(N2CCN(C(=O)[C@H](CCC(=O)O)n3cc(CN)nn3)CC2)n1 | 7.9% (inactive) |  |
| CN(C)c1ccc(C2N(C)C(=O)c3ccccc3N2C)cc1 (stereo not drawn) | 1.38% (inactive) |  |
| CC(Oc1ccc(Cl)cc1Cl)C(=O)/C=C/N(C)C (stereo not drawn) | 2.25% (inactive) |  |
| O=Cc1cn(Cc2ccccc2)nc1-c1cccnc1 | 9.65% (inactive) |  |
| O=C(C(NS(=O)(=O)c1cccc2nsnc12)c1ccccc1)N1CCN(c2ccccc2)CC1 (stereo not drawn) |  | 16.4 µM (active) |
